These results are taken from PubChem BioAssay.

Assay [1] in a line: anti-His antibody binders, primary screen, artefact control for SMM control protein annotation, biochemical, small-molecule microarray, 635 nm fluorescence (AID 1128).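 Further: score merges feature fluorescence with signal-to-noise for each printed compound spot.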 To be noted: anti-His Alexa647 antibody binding, higher = more signal.
Assay [2] has as its system Human papillomavirus type 1a E7 protein (residues 1-88). The assay can be described thus: HPV1a E7 small-molecule binders, primary screen, biochemical, small-molecule microarray, residues 1-88, 635 nm (AID 1129). As to conditions: small-molecule microarray binding, fluorescence 635 nm; higher = more signal.
Assay [3] has as its target Focal adhesion kinase 1 (Homo sapiens) (UniProt Q05397). Put plainly: small-molecule microarray binders of FAK, primary screen, biochemical, 635/667 nm fluorescence, BSA, DTT (AID 1130).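 Further: composite of spot emission at 667 nm and signal to noise over triplicate slides.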 As to conditions: PTK2 binding, 635 nm fluorescence, higher = more signal.
The subject of assay [4] is Fibrinogen (Alexa647-labelled). Put plainly: fibrinogen binders on compound microarrays, profiling panel, artefact control for SMM control-protein annotation, biochemical, small-molecule microarray, 635/667 nm fluorescence (AID 1131).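 Further: z-score merges 667 nm fluorescence with per-spot signal-to-noise over triplicate slides.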 To be noted: fibrinogen-A647 binding fluorescence, higher = more signal.
Assay [5] deals with Follistatin (Homo sapiens) (UniProt P19883). The assay can be described thus: follistatin binders on small-molecule microarrays, primary screen, biochemical, small-molecule microarray, 635/667 nm fluorescence (AID 1132). To be noted: FST binding, 635 nm fluorescence, higher = more signal.
Chain of Follistatin (Homo sapiens) (P19883 whole entry, looked up): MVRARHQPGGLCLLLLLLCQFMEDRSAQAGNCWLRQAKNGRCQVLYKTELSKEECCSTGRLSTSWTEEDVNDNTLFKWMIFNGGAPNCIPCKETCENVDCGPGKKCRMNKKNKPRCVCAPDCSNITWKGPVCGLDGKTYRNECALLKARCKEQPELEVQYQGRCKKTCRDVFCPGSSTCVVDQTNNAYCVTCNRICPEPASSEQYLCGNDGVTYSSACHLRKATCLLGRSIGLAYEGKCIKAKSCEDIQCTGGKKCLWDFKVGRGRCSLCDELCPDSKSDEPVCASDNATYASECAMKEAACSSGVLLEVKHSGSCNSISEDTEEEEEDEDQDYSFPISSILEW
Assay [6] deals with Fibroblast growth factor 2 (Homo sapiens) (UniProt P09038). The assay can be described thus: FGF2 binders on small-molecule microarrays, primary screen, biochemical, small-molecule microarray, 635/667 nm fluorescence (AID 1133). As to conditions: small-molecule microarray binding, FGF2, fluorescence 635/667; higher = more signal.
Chain of Fibroblast growth factor 2 (Homo sapiens) (P09038 whole entry, looked up): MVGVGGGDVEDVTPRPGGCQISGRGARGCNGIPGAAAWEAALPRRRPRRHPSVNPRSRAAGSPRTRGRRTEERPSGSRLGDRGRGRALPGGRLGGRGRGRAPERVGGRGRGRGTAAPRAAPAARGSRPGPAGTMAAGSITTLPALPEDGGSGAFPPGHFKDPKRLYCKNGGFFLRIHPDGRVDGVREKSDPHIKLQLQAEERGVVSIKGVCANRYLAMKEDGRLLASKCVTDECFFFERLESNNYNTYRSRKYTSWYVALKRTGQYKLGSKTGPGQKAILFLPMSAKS
Assay [7] is described as follows: mitochondrial membrane potential change in A549 cells, profiling panel, cell-based, JC-1 fluorescence, basal, 24 h, 100 nL (AID 1138).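 Further: A549 lung adenocarcinoma cells under basal conditions with no added stimulus; test concentration not given here.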 As to conditions: higher = more signal.
Another assay concerns Lefty1. The assay can be described thus: Lefty1 binders on small-molecule microarrays, primary screen, biochemical, small-molecule microarray, 635/667 nm fluorescence (AID 1139). To be noted: small-molecule microarray binding, fluorescence 635/667; higher = more signal.
Assay [8] has as its system wheat germ agglutinin (Triticum aestivum), Alexa647-labelled. Put plainly: wheat germ agglutinin binders on compound microarrays, profiling panel, artefact control for SMM control-protein annotation, biochemical, small-molecule microarray, 635/667 nm fluorescence (AID 1140).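 Further: score merges 667 nm feature emission with signal to noise over triplicate slides.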 To be noted: WGA-A647 binding, 635 nm fluorescence, higher = more signal.
Assay [9] concerns the target Luciferin 4-monooxygenase (Photinus pyralis) (UniProt P08659). The assay can be described thus: firefly luciferase enzyme inhibitors, primary screen, biochemical, luminescence, purified enzyme, 2006 set (AID 1141).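 Further: cell-free assay with purified firefly luciferase at 100 ng per well in PBS; test concentration not given here.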 To be noted: SteadyGlo luminescence, 30 min, higher = more signal, called active from +8 up or from −8 down.
Assay [10] relates to Wnt5a (protein binding on small-molecule microarray). Put plainly: Wnt5a binders on small-molecule microarray, primary screen, biophysical, 635/667 nm fluorescence (AID 1142).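 Further: fluorescence read at 667 nm with signal to noise per printed feature.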 To be noted: 635 nm fluorescence, higher = more signal.
Assay [11] can be described thus: cell viability in Huh7 cells, primary screen, cytotoxicity control for HCV replication inhibitor project, CellTiter-Glo luminescence, basal, 48 h (AID 1143).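 Further: Huh7 hepatoma cells carrying a hepatitis C replication reporter with no stimulus; test concentration not given here.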 As to conditions: Huh7 HCV replicon, higher = more signal, called active from +8 up or from −8 down.
Assay [12] is described as follows: P. aeruginosa biofilm formation inhibitors, primary screen, PAO1 strain, BacTiter-Glo luminescence, LB-PBS (AID 1144). As to conditions: 12 h, higher = more signal.
Assay [13] can be described thus: CREB reporter modulators without forskolin, primary screen, cell-based, PC12, CRE-LacZ reporter, unstimulated (AID 1145). As to conditions: no forskolin, luminescence, 4.5 h, higher = more signal, called active from +8 up or from −8 down.
Assay [14] is described as follows: CREB reporter modulators under forskolin, primary screen, cell-based, PC12, CRE-LacZ reporter, forskolin-stimulated (AID 1146).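 Further: PC12 cells with 6xCRE LacZ reporter stimulated by forskolin 10 µM; beta-galactosidase reporter signal reflecting CREB driven transcription.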 To be noted: luminescence, 4.5 h, higher = more signal, called active from +8 up or from −8 down.
Assay [15] deals with Streptavidin (Streptomyces avidinii) (UniProt P22629). Put plainly: streptavidin binders on small-molecule microarray, primary screen, artefact control for SMM compound annotation, biophysical, 635/667 nm fluorescence (AID 1147).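 Further: signal reflects streptavidin binding to arrayed compounds as a control protein.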 To be noted: streptavidin binding, higher = more signal.
Chain of Streptavidin (Streptomyces avidinii) (P22629 whole entry, looked up): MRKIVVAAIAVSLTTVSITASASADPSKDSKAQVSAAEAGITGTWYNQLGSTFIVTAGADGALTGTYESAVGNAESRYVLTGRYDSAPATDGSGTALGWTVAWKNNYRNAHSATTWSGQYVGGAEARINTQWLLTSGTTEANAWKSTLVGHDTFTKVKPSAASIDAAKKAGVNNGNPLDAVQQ
Assay [16] in a line: small-molecule binders of probe aInhba, primary screen, biochemical, small-molecule microarray, 635/667 nm fluorescence (AID 1148).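 Further: score merges 667nm spot fluorescence with signal-to-noise for antibody binding to printed compounds.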 To be noted: higher = more signal.
For assay [17], the target named is Torsin-1A (Homo sapiens) (UniProt O14656). The assay can be described thus: torsin A binders from cell lysate, primary screen, small-molecule microarray, wild-type, 635/667 nm (AID 1149). To be noted: COS7 hTOR1A-WT lysate, 635 nm fluorescence, higher = more signal.
Chain of Torsin-1A (Homo sapiens) (O14656 whole entry, looked up): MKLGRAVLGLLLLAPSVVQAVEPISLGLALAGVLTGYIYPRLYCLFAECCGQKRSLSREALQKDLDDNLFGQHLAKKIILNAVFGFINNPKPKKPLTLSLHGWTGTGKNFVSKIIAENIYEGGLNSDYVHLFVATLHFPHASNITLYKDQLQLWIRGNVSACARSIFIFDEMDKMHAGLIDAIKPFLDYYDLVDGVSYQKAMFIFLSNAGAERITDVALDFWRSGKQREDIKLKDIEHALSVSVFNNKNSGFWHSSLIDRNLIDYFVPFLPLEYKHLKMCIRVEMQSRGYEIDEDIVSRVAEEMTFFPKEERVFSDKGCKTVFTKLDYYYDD
For assay [18] the target is unchanged. The assay can be described thus: small-molecule binders of mutant TOR1A in lysate, primary screen, cell lysate, small-molecule microarray, COS7 lysate, 635/667 nm fluorescence (AID 1150).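 Further: score pools 667 nm emission and signal to noise measuring lysate protein binding.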 To be noted: COS7 hTOR1A mutant lysate, 635 nm fluorescence, higher = more signal.
Assay [19] concerns Sonic hedgehog protein (Shh). The assay can be described thus: small-molecule binders of Shh protein, primary screen, biochemical, small-molecule microarray, 635/667 nm fluorescence (AID 1151).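 Further: Shh protein binding to compounds spotted on small-molecule microarray slides; score combines spot fluorescence intensity with signal-to-noise across triplicate slides.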 To be noted: small-molecule microarray binding, 635 nm fluorescence; higher = more signal.

Active and inactive are the calls of the source. Unless noted, how the calls were made is not given here.

Chain of Focal adhesion kinase 1 (Homo sapiens) (Q05397 whole entry, looked up): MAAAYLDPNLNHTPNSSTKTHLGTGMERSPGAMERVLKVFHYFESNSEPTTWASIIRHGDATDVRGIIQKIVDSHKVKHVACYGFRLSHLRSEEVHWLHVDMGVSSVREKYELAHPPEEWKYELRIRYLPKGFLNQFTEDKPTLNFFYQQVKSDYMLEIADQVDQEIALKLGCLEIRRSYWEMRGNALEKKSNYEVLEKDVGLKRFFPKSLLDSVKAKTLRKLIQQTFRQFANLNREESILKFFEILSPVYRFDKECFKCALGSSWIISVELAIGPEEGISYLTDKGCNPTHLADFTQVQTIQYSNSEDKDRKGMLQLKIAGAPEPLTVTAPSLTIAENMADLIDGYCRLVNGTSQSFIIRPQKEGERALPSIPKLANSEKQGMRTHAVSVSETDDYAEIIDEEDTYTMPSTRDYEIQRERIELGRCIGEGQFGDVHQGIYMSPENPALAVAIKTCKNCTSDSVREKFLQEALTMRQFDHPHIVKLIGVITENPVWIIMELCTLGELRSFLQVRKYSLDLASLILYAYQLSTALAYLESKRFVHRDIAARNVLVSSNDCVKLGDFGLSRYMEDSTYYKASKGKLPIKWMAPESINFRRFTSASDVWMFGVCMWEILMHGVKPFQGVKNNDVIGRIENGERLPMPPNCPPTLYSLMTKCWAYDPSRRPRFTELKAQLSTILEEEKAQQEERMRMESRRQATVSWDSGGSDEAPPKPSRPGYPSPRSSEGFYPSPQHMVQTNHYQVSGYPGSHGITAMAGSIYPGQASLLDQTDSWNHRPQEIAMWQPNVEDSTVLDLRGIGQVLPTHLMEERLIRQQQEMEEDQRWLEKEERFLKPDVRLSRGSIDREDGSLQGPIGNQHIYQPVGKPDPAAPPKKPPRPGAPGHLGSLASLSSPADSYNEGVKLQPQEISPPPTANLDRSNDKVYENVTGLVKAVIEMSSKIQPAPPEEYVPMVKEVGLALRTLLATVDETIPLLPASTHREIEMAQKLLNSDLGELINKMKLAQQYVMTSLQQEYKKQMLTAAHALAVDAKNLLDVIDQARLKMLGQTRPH
Chain of Luciferin 4-monooxygenase (Photinus pyralis) (P08659 whole entry, looked up): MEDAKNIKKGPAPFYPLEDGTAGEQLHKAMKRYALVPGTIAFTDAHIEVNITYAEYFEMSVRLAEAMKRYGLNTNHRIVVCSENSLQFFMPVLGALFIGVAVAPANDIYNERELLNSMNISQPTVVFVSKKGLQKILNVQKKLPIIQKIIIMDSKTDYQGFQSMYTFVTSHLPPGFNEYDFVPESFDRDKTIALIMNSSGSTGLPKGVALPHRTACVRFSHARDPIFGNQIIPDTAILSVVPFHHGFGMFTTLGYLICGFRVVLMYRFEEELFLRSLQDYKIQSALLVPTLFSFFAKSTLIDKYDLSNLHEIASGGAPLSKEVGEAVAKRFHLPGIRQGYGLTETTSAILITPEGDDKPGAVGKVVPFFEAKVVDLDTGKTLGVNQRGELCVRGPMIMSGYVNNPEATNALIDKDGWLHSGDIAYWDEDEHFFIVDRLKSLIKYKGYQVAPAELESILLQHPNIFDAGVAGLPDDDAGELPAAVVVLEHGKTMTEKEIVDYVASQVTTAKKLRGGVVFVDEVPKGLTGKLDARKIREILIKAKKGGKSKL

For `COC(=O)c1c(CC[C@@H](CO)NC(=O)Nc2ncn[nH]2)oc(C(=O)Cc2ccccc2)c1C(=O)OC`, the composite z-score in assay [1] was determined as 0.936; in assay [2], 0.466; in [3], 0.108; in assay [4] it was 0.915; in [5], 1.08; in assay [6], 1.58. Moreover, the composite z-score is 0.895 in the assay on Lefty1; 0.467 in assay [8]; -0.0403 in [10]; 1.36 in assay [15]; 0.0342 in [16]; 1.49 with Torsin-1A (Homo sapiens) [17]. Further, the results for the composite z-score (with Torsin-1A (Homo sapiens) [18]; in assay [19]) were 0.837 and 1.1, respectively. For the same compound, the z-score is -0.491 in assay [7]; 1.03 (inactive) in assay [9]; 0.31 (inactive) in assay [11]; 0.152 (inactive) in assay [12]; -0.0106 (inactive) in [13]; 0.352 (inactive) in [14].
Consider `C=CCOC(=O)[C@@H]1[C@H]2C(=O)O[C@H](c3ccccc3)[C@H](c3ccccc3)N2[C@H](c2ccc(OCCOC(=O)[C@H]3C[C@H]4C(=O)N[C@@H](CC(C)C)C(=O)N4[C@H]3c3cccc(OCCO)c3)cc2)[C@@]12C(=O)Nc1ccc(I)cc12`, for which the composite z-score in assay [1] was 2.26; in assay [2] it was 1.19; in [3] it was 0.844; in [4] it was 0.587; in [5], 1.38; in assay [6] it was 1.63. Also, the composite z-score in the assay with Lefty1 amounted to 1.5; in assay [8], 0.34; in assay [10] it was 0.289; in assay [15], 0.332; in assay [16], 0.247; in the assay with Torsin-1A (Homo sapiens) [17] it was 1. The composite z-score with Torsin-1A (Homo sapiens) [18] amounted to 1.15; in [19], 2.06. Further, the z-score in assay [7] is -0.736; in assay [9] it was -0.201 (inactive); in assay [11], -2.48 (inactive); in [12], -0.174 (inactive); in assay [13], 0.419 (inactive); in [14] it was -0.0639 (inactive).
With `C=CCN1C(=O)[C@@]2(O[C@@H](CCO)[C@H]([Si](C)(C)c3ccc(OC)cc3)[C@H]2C)c2cc(N3C(=O)COc4ccccc43)ccc21`, the composite z-score turned out to be 1.52 in [1]; 1.02 in [2]; 0.346 in assay [3]; 0.578 in assay [4]; 0.25 in assay [5]; 0.27 in assay [6]. The composite z-score in the assay with Lefty1 was 0.0865; in assay [8], 0.577; in [10], 0.564; in assay [15] it was 0.83; in assay [16] it was -0.101; with Torsin-1A (Homo sapiens) [17], -0.048. The composite z-score with Torsin-1A (Homo sapiens) [18] is -0.0358; in assay [19] it was 0.531. Also, the z-score in [7] is -0.839; in assay [9], -0.401 (inactive); in [11], -7.99 (inactive); in [12], 0.798 (inactive); in assay [13], 26 (active); in assay [14], -4.06 (inactive).
On to `O=c1cccc(-c2ccc3ccccc3c2)o1`, for which the composite z-score in [1] was -0.829; in assay [2], -0.788; in assay [3], -0.179; in assay [4] it was -0.656; in [5], 0.305; in assay [6], -0.276. Besides, the composite z-score in the assay with Lefty1 is -0.123; in assay [8] it was -0.276; in [10], -0.0955; in assay [15], 0.351; in assay [16], -0.025; in the assay with Torsin-1A (Homo sapiens) [17] it was -0.0735. Further, the results for the composite z-score (in the assay with Torsin-1A (Homo sapiens) [18]; in assay [19]) were -0.0223 and 0.27, respectively. Also, the z-score in assay [7] was 1.14; in assay [9] it was -2.88 (inactive); in assay [11], -2.3 (inactive); in assay [12], 0.787 (inactive); in assay [13], 0.425 (inactive); in [14], 0.0815 (inactive).
With `[N-]=[N+]=NCc1ccccc1C[C@]1(C(=O)NCC(O)CO)COC(c2ccc(OCCCO)cc2)=N1` (stereo not given in full), the composite z-score in [1] is 1.41; in [2], 1.2; in assay [3], 1.98; in [4], 0.0694; in [5] it was 0.831; in assay [6], -0.0586. Besides, the composite z-score in the assay with Lefty1 is -0.683; in assay [8], 0.964; in assay [10], 0.956; in assay [15], 1.43; in [16], 0.435; in the assay with Torsin-1A (Homo sapiens) [17], 0.842. Besides, the composite z-score with Torsin-1A (Homo sapiens) [18] was 2.3; in [19] it was -1.03. In addition, the z-score is 1.18 in assay [7]; -0.0644 (inactive) in assay [9]; -1.57 (inactive) in assay [11]; 0.305 (inactive) in [12]; 1.12 (inactive) in assay [13]; -1.08 (inactive) in [14].
